12-LOX inh: ALOX12 (human) lipoxygenase inhibition. 580,000 compounds, 1.1% hits. P18054. purified 12hLO, xylenol orange hydroperoxide absorbance. Potency, µM (titrated, usually from 108 µM), for the others: at the top dose activity change, negative = inhibition, usual class: inhibitors
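Hydroperoxide product was detected by ferrous iron/xylenol orange as the 573 to 405 nm absorbance ratio. Arachidonic acid at 40 uM (final) was turned over for 30 min at room temperature by 150 nM human 12hLO, pH 7.0 Hepes buffer, after 15 min compound preincubation.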
Gal4-VP16 FLuc: Gal4-VP16 reporter inhibition counter-screen; Potency, µM (titrated, usually from 53.6 µM), without a hit: at the top dose activity, negative = inhibition, hits mostly inhibitors; AID 2546; 310,000 compounds, 3.5% hits; Drosophila S2 Gal4-VP16 UAS-luciferase, luminescence, 20 h;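 also: Gal4-VP16 expression switched on by copper sulfate through the metallothionein promoter; nearly all actives have a fitted effect of over 50% in size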
TDP1 cell noCPT: qHTS for Inhibitors of human tyrosyl-DNA phosphodiesterase 1 (TDP1): qHTS in cells in absence of CPT. Potency, µM (titrated, usually from 46.2 µM), for inactives: top-dose activity change, negative = growth inhibition, most hits filed as inhibitors. 420,000 compounds, 15% hits. DT40 Tdp1-/- hTDP1 cells, no CPT, ATP luminescence, 48 h; also: nearly all actives have a fitted effect of over 55% in size
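Growth of hTDP1-complemented DT40 Tdp1-knockout cells is measured by ATP luminescence after at least 48 hr compound exposure at 37 °C, with DMSO substituting for the 20 nM CPT used in the parallel screen.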
RORg inh: blocks mouse ROR gamma transcriptional activity; Potency, µM (doses to about 53.6 µM), without a hit: at the top dose activity change, negative = inhibition, actives largely listed as inhibitors; 310,000 compounds, 5.4% hits; Drosophila S2 Gal4-RORgamma UAS-luciferase reporter, 20 h; P51450; AID 2551; also: nearly all actives have a fitted effect of over 60% in size
Target sequence (P51450 whole entry, looked up, the tested form may be a part): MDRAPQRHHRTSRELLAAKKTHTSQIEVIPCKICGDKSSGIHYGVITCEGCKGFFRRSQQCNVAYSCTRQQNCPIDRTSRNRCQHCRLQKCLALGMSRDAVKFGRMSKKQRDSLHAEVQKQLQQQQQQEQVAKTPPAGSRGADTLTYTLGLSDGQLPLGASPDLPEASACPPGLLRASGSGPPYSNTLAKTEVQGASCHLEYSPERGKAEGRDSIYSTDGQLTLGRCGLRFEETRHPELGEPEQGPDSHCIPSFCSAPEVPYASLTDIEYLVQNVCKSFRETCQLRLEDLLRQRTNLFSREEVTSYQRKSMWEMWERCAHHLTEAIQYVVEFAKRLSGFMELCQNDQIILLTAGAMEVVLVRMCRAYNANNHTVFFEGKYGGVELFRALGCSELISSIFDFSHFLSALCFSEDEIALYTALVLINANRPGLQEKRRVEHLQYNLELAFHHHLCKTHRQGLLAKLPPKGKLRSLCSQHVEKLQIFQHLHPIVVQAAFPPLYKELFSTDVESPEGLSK
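Read-out: Photinus luciferase luminescence; inhibitors lower reporter signal. Insect Schneider cells with Gal4-ROR gamma fusion under metallothionein promoter, UAS reporter; 700 uM final copper sulfate induction, 20 hr, ambient temperature.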
ELG1 repair inh: inhibitors of ELG1-dependent DNA repair in HEK293T cells | HEK293T ELG1-luciferase reporter, luminescence, 16 h; DNA damage induced by 5-fluorouridine | Potency, µM (titrated, usually from 46.1 µM), for inactives: at the highest dose activity change, negative = inhibition, actives largely listed as inhibitors | 330,000 compounds, 2.3% hits; also: nearly all actives have a fitted effect of over 55% in size
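In this reporter screen, reduction of luminescence relative to DMSO vehicle indicated activity. Compounds and 5-fluorouridine were added together to 2,000 cells per well, incubated for 16 hr at 37 °C, then developed with ONE-Glo.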
DT40 TDP1 CPT: growth inhibition of DT40 Tdp1-/-;hTDP1 cells with camptothecin (screen for TDP1 inhibitors). chicken DT40 Tdp1-/-;hTDP1 cells + 20 nM CPT, ATP luminescence, 48 h. Potency, µM (top dose mostly 46.2 µM), without a hit: top-dose activity change, negative = growth inhibition, usual class: inhibitors. 420,000 compounds, 12% hits. AID 686979; also: nearly all actives have a fitted effect of over 55% in size
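Cell growth measured by CellTiter-Glo luminescence after a minimum 48 h, 37 C compound exposure with 20 nM CPT in Tdp1-knockout DT40 cells stably expressing hTDP1, seeded 400/well; qHTS titration format.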
Active calls of the source: *; ? = inconclusive; . = no result given; [ ] = another dose, or the depositor's remark. Rows were chosen to be rich in hits. Some 15% of all compounds tested hit in one or more screens of this group. Calls follow the shape of the dose curve; as a rule, active = well fitted curve in the direction sought with a large enough effect; inconclusive = small, poorly fitted or top-dose-only effect, or another doubt; inactive = no such curve, though single readings can be large; an effect the other way counts as inactive or inconclusive. % is scaled to controls: 0 for no effect and ±100 for the full control effect; potency is read from the fitted curve at half-maximal effect.

SMILES | 12-LOX inh | Gal4-VP16 FLuc | TDP1 cell noCPT | RORg inh | ELG1 repair inh | DT40 TDP1 CPT
Cn1c(=O)c2c(nc(SCc3nc(N)nc(N4CCCCC4)n3)n2C)n(C)c1=O | 11% | -7% | 23µM* | -23% | ? | 21µM*
COC(=O)[C@@]12C[C@@H](CC(=O)NCc3cccc(C(F)(F)F)c3)C(=O)N(Cc3ccccc3)C1=CCC(C)(C)C2 | 1% | . | ? | . | . | ?
COc1cc(OC)c(NC(=O)C2CCCN(c3ncnc4c3nc3n4CCCCC3)C2)cc1Cl (centres undefined) | -15% | . | 15µM* | . | . | ?
CCOCc1c(C(=O)OCC(=O)Nc2ccc(C)c(S(=O)(=O)N(C)C)c2)oc2ccccc12 | -3% | ? | 21µM* | ? | -19% | ?
CCN(CC)S(=O)(=O)c1ccc(Cl)c(C(=O)Nc2cc(C)nn2-c2ccccc2)c1 | -17% | -24% | ? | 17% | ? | 18µM*
Cc1ccccc1N1C(N)=NC(N)=NC1(C)C | -6% | 6% | ? | 6% | 9% | -2%
CCOC(=O)N1CCC(n2c(SCC(=O)Nc3ccccc3OC)nc3ccccc3c2=O)CC1 | -7% | -2% | ? | 25% | ? | ?
COC(=O)c1oc(CN2CCCC2c2ccsc2)cc1C (centres undefined) | 26% | . | . | . | . | .
COc1cc(Cl)ccc1OC1(C)CCN(Cc2ccc(-c3ccccn3)cc2)C1 (centres undefined) | ? | . | 15µM* | . | . | ?
CC1CCCN(CCCNC(=O)c2cc3c(Cl)nc4ccccc4c3s2)C1 (centres undefined) | -9% | -28% | 7.3µM* | ? | ? | 10µM*
C#CCN(C[C@H]1[C@H](OC(=O)NCC2CCCCC2)[C@H](OC(=O)NCC2CCCCC2)C[C@@H](C(=O)OC)[C@H]1C(=O)OC)S(=O)(=O)c1ccc(C)cc1 | 0% | . | 2.9µM* | . | . | 2.9µM*
CCN1C(=O)c2ccccc2S(=O)c2ccc(C(=O)N3CCN(c4cccc(C)c4)C(C)C3)cc21 (centres undefined) | ? | . | 16µM* | . | . | ?
CCC(C)(CNC(=O)c1cc(=O)c2ccccc2o1)N1CCOCC1 (centres undefined) | -26% | . | . | . | . | .
O=C(NCC(=O)N1CCCCC1)C1CCCN(S(=O)(=O)c2ccc(Cl)cc2)C1 (centres undefined) | -1% | . | . | . | . | .
O=C(CSc1nc2ccccc2c(=O)[nH]1)Nc1ccc(S(=O)(=O)N2CCCC2)cc1 | -20% | 2% | ? | -10% | -18% | 16µM*
COc1cccc(CN2CCc3c(cc(C(=O)Nc4ccccc4)n3C)C2)c1 | 4% | . | . | . | . | .
O=c1c2nc(-c3ccsc3)ccc2ncn1-c1ccc(F)cc1F | 5%[176 µM] | . | . | . | . | .
O=C1CN(C(=S)NC(=O)c2ccc(-c3ccccc3)cc2)CCN1 | ? | 10µM* | -1% | 1.8µM* | ? | 4%
OC(c1ccccc1)(c1ccccc1)C1CCN(Cc2cccc(OCc3ccccc3)c2)CC1 | -91% | . | . | . | . | .
CCC(c1nnnn1-c1ccc2c(c1)OCCO2)N1CCN(c2ccc(F)cc2)CC1 (centres undefined) | . | . | 16µM* | . | . | 15µM*
Cc1cc(N2C(=O)C3C4c5ccccc5C(c5ccccc54)C3C2=O)no1 (centres undefined) | -22% | -2% | 10µM* | 6% | ? | 12µM*
C/C(=N\NC(=S)NC(C)C)c1ccc(Cl)s1 | 45µM* | ? | 5.8µM* | 1.1µM* | -2% | 15µM*
Cc1ccc(C(=O)Nc2ccc(Br)c(C(F)(F)F)c2)cc1 | -12% | ? | 23µM* | 43% | ? | ?
CCCn1nc(C(=O)N2CCN(c3ccc(C(C)=O)cc3)CC2)c2ccccc2c1=O | -29% | . | . | . | . | .
Cc1oc(-c2cccs2)nc1CC(=O)NC(C)CN1CCOCC1 (centres undefined) | 1% | . | . | . | . | .
SMILES | 12-LOX inh | Gal4-VP16 FLuc | TDP1 cell noCPT | RORg inh | ELG1 repair inh | DT40 TDP1 CPT
CC(C)=CCC/C(C)=C/CNC(=O)C[C@H]1C[C@H](C(=O)N2CCOCC2)[C@@]2(C)c3[nH]c4cc(-c5ccco5)ccc4c3CCN2C1=O | . | . | 13µM* | . | ? | 21µM*
CCC(C)c1ccccc1N1CC(C(=O)Nc2ccc(N3CCOCC3)cc2)CC1=O (centres undefined) | 15% | . | -7% | . | 4% | -13%
CCCc1ccc(C(C)NC(=O)C2CC2C)cc1 (centres undefined) | 19% | . | . | . | . | .
O=C(/C=C/c1ccccc1)c1ccc(Sc2ccccc2)cc1 | -28% | . | . | . | . | .
O=C1NCCCCCCN(C(=O)c2cccnc2)[C@H]2CCC[C@@H]12 | 39% | . | . | . | . | .
COc1cc(-c2nc3sccn3c2Nc2c(C)cccc2C)ccc1O | -1% | . | ? | . | . | ?
CC(O)CNCCCOc1ccc(C(C)(C)c2ccccc2)cc1 (centres undefined) | 4.5µM* | . | . | . | . | .
O=C1C2C3c4ccccc4C(c4ccccc43)[C@@H]2C(=O)N1c1cccnc1 (some centres undefined) | 2% | -1% | 23µM* | 0% | ? | ?
CCOc1cc(CNC(=O)c2ncoc2-c2ccc(OC)cc2)ccc1OC | 15% | . | . | . | . | .
CCOc1ccc(C(=O)NC2CCN(c3cnn(CC)c(=O)c3)CC2)cc1 | 66% | . | . | . | . | .
COC(=O)c1cccc(OC(=O)c2ccccc2Cl)c1 | 2% | . | . | . | . | .
C=C1C(=O)OC2C1CC/C(C)=C/CCC1(C)OC21 (centres undefined) | . | 4µM* | 2.9µM* | 4.5µM* | . | 2.3µM*
COC(=O)c1ccc(C2SCC(=O)N2Cc2ccccc2)cc1 (centres undefined) | . | 2% | ? | -17% | ? | -5%
Cn1cc(C(=O)NCCNC(=O)Cc2ccccc2)c2ccccc21 | -5% | . | . | . | . | .
Cc1ccc(C(=O)NC2CCCc3ccccc32)cc1[N+](=O)[O-] (centres undefined) | -19% | -23% | 15µM* | 7% | ? | ?
COC(=O)c1c(C)[nH]c(C(=O)OC(C)C(=O)NC2CC2)c1C (centres undefined) | 26% | . | . | . | . | .
COc1ccc(-c2ccc(/C=N/N3C(=O)C4C5C=CC(C6CC56)C4C3=O)o2)c([N+](=O)[O-])c1 (centres undefined) | -20% | -10% | 23µM* | ? | 18µM* | ?
Cc1ccc(-n2ncc3c(N4CCN(CCO)CC4)ncnc32)cc1Cl | ? | . | ? | . | . | 12µM*
CCOC(=O)N1CCC(n2c(SCC(=O)NCc3ccccc3)nc3ccccc3c2=O)CC1 | 0% | -5% | 21µM* | -45% | ? | 23µM*
COc1cccc(CNc2nc3c(-c4cccc(C)c4)nnn3c3ccccc23)c1 | -3% | . | ? | . | . | -23%
CCOc1ccc(NC(=O)CN2CCN(CC(=O)c3ccc(OC)c(OC)c3)CC2)cc1 | 0% | 5% | ? | 2.5µM* | 0% | ?
